# What was measured:
# Assay in all cases: DAPPL (digital affinity profiling via proximity ligation, sequencing); 10 mM Tris-HCl pH 7.5, 50 mM NaCl, 1 mM DTT, 4% glycerol, room temperature, 30 min; GST-TFs on glutathione beads, 16-mer random dsDNA library, 0.1% formaldehyde crosslink after washing; high values mean tight binding
# Conditions in all cases: protein: recombinant; tags: N-terminal GST; dsDNA, one strand shown
# [1] = target: T1, ELK1 (Homo sapiens, UniProt P19419 1-428)
# T1 sequence: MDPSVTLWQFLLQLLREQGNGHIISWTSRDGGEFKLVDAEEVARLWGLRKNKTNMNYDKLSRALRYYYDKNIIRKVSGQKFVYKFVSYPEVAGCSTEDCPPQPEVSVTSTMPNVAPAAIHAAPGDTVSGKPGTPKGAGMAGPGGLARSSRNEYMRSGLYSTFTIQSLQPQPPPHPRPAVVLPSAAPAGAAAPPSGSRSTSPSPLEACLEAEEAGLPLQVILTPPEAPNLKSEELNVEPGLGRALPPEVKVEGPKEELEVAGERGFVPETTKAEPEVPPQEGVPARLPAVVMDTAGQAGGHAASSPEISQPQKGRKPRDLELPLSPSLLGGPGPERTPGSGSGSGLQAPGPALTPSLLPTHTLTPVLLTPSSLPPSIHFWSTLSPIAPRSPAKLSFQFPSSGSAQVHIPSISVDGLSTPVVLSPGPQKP
# How it was run: (§1)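 A tag-only sample was pooled with DNA-barcoded human transcription factors that had been expressed in yeast as GST fusions and captured on glutathione beads. The pools were incubated for 30 min at room temperature with 200 nmole of a random double-stranded 16-mer DNA library in Tris/NaCl/DTT/glycerol buffer, then washed, crosslinked with 0.1% formaldehyde, proximity-ligated (BsaI/T4 ligase, 1 h, 37 °C), PCR-amplified and sequenced on an Illumina NextSeq500. Binding signal is each hexamer's read frequency for a factor divided by its frequency for the tag-only sample.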
# [2] = target: T2, GABPA (Homo sapiens, UniProt Q06546 1-454)
# T2 sequence: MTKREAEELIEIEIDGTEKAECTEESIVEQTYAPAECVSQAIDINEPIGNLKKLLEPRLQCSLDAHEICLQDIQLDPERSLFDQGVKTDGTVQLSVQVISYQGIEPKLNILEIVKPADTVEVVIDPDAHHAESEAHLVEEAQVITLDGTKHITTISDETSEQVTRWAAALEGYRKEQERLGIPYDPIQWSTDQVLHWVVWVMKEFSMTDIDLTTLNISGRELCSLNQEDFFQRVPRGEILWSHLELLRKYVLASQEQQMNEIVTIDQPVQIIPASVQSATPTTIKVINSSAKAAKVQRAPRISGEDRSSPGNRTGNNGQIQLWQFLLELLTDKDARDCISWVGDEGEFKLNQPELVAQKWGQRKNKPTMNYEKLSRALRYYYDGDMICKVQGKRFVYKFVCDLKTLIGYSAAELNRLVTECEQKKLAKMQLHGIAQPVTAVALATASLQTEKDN
# How it was run: as §1
# [3] = target: T3, ERG (Homo sapiens, UniProt P11308 1-479)
# T3 sequence: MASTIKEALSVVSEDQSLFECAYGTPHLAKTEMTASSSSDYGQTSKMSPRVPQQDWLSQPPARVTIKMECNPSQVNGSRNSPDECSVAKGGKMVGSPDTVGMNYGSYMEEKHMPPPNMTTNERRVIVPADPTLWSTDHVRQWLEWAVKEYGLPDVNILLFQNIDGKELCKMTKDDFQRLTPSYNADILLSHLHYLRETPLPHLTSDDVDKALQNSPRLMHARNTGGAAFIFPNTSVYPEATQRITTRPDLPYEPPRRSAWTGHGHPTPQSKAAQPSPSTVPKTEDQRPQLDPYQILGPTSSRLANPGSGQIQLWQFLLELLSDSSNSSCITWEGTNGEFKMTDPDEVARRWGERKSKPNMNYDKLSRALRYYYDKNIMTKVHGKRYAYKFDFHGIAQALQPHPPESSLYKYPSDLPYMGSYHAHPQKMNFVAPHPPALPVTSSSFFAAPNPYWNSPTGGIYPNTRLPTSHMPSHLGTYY
# How it was run: as §1
# [4] = target: ELF1 (Homo sapiens, UniProt P32519 1-619)
# How it was run: as §1
# [5] = target: T4, EHF (Homo sapiens, UniProt Q9NZC4 1-300)
# T4 sequence: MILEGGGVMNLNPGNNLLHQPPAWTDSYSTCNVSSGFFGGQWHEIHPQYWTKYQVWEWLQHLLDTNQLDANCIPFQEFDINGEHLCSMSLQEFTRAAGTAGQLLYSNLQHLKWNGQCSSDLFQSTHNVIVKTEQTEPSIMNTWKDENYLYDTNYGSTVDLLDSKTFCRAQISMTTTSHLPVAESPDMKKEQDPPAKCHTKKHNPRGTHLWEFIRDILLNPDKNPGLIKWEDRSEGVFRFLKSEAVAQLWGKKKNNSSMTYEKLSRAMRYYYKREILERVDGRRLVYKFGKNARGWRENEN
# How it was run: as §1
# [6] = target: SPIB (Homo sapiens, UniProt Q01892 1-262)
# How it was run: as §1
# [7] = target: T5, FEV (Homo sapiens, UniProt Q99581 1-238)
# T5 sequence: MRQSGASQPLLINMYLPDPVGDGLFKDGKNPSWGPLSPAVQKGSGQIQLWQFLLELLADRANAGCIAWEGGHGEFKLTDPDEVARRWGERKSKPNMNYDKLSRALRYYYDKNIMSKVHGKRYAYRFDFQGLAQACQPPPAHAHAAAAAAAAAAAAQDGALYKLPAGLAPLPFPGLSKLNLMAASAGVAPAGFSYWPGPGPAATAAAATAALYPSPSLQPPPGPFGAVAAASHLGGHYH
# How it was run: as §1
# [8] = target: ETV5 (Homo sapiens, UniProt P41161 1-510)
# How it was run: as §1
# [9] = target: ELF4 (Homo sapiens, UniProt Q99607 1-663)
# How it was run: as §1
# [10] = target: T6, ELK4 (Homo sapiens, UniProt P28324-2 1-405)
# T6 sequence: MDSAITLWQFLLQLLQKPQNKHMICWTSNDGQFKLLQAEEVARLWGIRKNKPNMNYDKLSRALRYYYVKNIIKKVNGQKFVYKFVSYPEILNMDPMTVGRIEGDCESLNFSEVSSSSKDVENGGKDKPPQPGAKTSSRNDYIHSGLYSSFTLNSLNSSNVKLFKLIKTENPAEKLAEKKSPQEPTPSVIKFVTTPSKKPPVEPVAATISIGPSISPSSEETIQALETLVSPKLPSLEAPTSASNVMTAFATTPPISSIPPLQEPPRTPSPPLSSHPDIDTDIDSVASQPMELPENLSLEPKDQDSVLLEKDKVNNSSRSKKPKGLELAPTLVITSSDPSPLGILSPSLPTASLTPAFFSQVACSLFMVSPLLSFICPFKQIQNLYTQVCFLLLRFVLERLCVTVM
# How it was run: as §1
# Chain of ELF1 (P32519 whole entry): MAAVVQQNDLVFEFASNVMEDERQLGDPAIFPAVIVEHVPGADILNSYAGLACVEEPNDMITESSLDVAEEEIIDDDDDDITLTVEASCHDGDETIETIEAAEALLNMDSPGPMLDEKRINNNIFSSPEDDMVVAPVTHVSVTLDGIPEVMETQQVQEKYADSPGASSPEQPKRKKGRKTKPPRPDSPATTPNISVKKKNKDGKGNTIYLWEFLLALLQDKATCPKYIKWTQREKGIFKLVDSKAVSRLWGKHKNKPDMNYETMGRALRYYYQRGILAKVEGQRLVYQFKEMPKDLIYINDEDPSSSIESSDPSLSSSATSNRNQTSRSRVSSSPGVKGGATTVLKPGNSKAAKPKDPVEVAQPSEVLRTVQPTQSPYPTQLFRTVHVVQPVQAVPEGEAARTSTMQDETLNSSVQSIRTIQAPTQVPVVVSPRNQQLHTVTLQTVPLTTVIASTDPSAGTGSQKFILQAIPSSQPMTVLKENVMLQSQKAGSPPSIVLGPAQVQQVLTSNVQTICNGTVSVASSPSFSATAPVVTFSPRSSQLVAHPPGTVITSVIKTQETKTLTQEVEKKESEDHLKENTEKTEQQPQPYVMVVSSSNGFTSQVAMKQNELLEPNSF
# Chain of SPIB (Q01892 whole entry): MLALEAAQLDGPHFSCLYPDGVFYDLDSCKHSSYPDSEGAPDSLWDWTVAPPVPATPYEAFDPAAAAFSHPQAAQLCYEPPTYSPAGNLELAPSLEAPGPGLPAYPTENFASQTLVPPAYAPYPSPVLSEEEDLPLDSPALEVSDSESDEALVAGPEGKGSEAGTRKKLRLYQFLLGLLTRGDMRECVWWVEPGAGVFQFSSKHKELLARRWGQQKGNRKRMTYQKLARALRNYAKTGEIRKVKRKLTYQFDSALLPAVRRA
# Chain of ELF4 (Q99607 whole entry): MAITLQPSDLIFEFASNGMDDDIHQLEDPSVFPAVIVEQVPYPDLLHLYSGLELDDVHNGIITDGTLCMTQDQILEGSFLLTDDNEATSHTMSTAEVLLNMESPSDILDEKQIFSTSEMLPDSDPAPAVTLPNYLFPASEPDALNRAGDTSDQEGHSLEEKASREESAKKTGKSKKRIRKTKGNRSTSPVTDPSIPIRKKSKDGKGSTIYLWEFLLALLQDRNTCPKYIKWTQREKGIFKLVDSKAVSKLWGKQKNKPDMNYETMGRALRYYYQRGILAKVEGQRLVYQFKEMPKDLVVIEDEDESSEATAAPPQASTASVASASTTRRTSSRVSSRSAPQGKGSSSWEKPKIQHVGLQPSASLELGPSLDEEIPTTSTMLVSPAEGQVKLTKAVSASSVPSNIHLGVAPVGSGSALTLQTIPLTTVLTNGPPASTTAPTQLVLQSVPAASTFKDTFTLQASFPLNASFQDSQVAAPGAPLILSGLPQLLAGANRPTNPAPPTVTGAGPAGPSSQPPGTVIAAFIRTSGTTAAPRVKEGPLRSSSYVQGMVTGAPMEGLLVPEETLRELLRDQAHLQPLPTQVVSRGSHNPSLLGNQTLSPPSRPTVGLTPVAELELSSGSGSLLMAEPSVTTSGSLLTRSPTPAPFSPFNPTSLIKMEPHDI
# Chain of ETV5 (P41161 whole entry): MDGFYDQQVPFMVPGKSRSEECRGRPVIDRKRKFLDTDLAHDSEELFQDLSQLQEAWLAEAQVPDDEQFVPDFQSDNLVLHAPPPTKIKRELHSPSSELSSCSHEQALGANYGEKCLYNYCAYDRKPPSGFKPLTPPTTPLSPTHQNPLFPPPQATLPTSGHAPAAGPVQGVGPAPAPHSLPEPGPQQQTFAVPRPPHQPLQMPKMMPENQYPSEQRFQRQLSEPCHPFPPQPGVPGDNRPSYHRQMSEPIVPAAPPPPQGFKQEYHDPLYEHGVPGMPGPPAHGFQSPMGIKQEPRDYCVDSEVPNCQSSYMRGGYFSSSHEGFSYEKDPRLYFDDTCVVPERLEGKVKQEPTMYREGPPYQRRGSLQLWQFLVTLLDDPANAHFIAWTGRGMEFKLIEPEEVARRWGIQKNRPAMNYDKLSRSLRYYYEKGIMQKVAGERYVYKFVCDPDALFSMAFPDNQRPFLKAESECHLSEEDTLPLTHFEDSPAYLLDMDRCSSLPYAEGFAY
sequence,measurement,setting,value
ACCATT,binding signal,[1],"1.11 fold enrichment (6-mer frequency, TF over GST control)"
same,binding signal,[2],"1.1 fold enrichment (6-mer frequency, TF over GST control)"
same,binding signal,[3],"1.12 fold enrichment (6-mer frequency, TF over GST control)"
same,binding signal,[4],"1.1 fold enrichment (6-mer frequency, TF over GST control)"
same,binding signal,[5],"1.11 fold enrichment (6-mer frequency, TF over GST control)"
same,binding signal,[6],"1.11 fold enrichment (6-mer frequency, TF over GST control)"
same,binding signal,[7],"1.15 fold enrichment (6-mer frequency, TF over GST control)"
same,binding signal,[8],"1.08 fold enrichment (6-mer frequency, TF over GST control)"
same,binding signal,[9],"1.19 fold enrichment (6-mer frequency, TF over GST control)"
same,binding signal,[10],"1.15 fold enrichment (6-mer frequency, TF over GST control)"

# From PMC7862700, “An all-to-all approach to the identification of sequence-specific readers for epigenetic DNA modifications on cytosine”
